# Source: the supplement of paper PMC10646978
# ± gives the standard deviation.
# Tested on: RAW-Dual (murine macrophage reporter line)
# Test: IRF reporter (Lucia luciferase) activity fold change vs agonist alone; higher = enhanced IRF activity
# Conditions: modulator concentration 10 µM; agonist: MPLA […]
# Procedure, shortened: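 RAW-Dual murine macrophage reporter cells were seeded at 50 000 per well in 384-well plates and pre-incubated 1 hour at 37 °C with compound pin-transferred to 10 μM final. After 1 hour, a PRR agonist was added and cells incubated overnight. Supernatant NF-κB (SEAP, QUANTI-Blue, 620 nm absorbance) and IRF (Lucia luciferase, QUANTI-Luc, luminescence) signals were divided by the mean agonist-only control on the same plate to give fold change. Two replicate plates were averaged, with errors by propagation.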
row,SMILES,IRF reporter
1,CCc1c(C)nc(-n2nc(C)cc2NC(=O)CSCc2ccccc2)[nH]c1=O,1.07 ± 0.099
2,COC(=O)Nc1nc2cc(S(=O)c3ccccc3)ccc2[nH]1 (stereo not drawn) [Prestw-1459],0.884 ± 0.23
3,Cc1[nH]c2ccccc2c1CCNCc1ccc(/C=C/C(=O)NO)cc1,0.509 ± 0.06
4,O=C(CSc1nc(-c2ccccc2)c(-c2ccccc2)[nH]1)N1CCOCC1,1.32 ± 0.17
5,O=[N+]([O-])c1ccc2nc(S)sc2c1,1.03 ± 0.15
6,Cc1n[nH]c(C)c1CCC(=O)NC1CCC(F)(F)CC1,1.03 ± 0.28
7,O=C(Nc1nc2ccc(Cl)cc2s1)c1ccc(Br)s1,1.09 ± 0.11
8,CC1(C)[C@H](C(=O)O)N2C(=O)C[C@H]2S1(=O)=O,0.859 ± 0.068
9,NCC(=O)O,1.23 ± 0.21
10,Br.C=CCn1c(=N)n(CC(=O)c2cccc([N+](=O)[O-])c2)c2ccccc21,0.973 ± 0.2
11,Cc1cc(OC2CCN(C(=O)c3csc(C)n3)CC2)nc(C)n1,1.15 ± 0.23
12,Ic1ccc(N=Cc2ccc(C=Nc3ccc(I)cc3)cc2)cc1,1.44 ± 0.23
13,O=Cc1ccc(OC(=O)c2cccc(C(=O)Oc3ccc(C=O)cc3)c2)cc1,1.69 ± 0.14
14,COc1ccc(-c2[nH]c(-c3ccccc3)nc2SCC(=O)NC2CCCC2)cc1,1.11 ± 0.1
15,CCN(C=Nc1sc2c(c1C#N)CC(C)(C)NC2(C)C)CC,1.29 ± 0.22
16,CCOC(=O)N1CCC(=C2c3ccc(Cl)cc3CCc3cccnc32)CC1,1.33 ± 0.29
17,Cc1cc(OCC(=O)Nc2ccccc2-c2ccccc2)ccc1Br,1.55 ± 0.13
18,NC(CO)(CO)CO.O=C(c1ccccc1)c1ccc2n1CCC2C(=O)O (stereo not drawn),1.15 ± 0.19
19,O=C(Nc1cc(C(F)(F)F)cc(C(F)(F)F)c1)c1cc2ccccc2o1,1.03 ± 0.29
20,CC(=O)Nc1ccc(S(=O)(=O)N2CCCc3ccccc32)cc1,1.54 ± 0.32

row,SMILES,IRF reporter
1,CN(C)CCCN1c2ccccc2CCc2ccc(Cl)cc21.Cl,1.78 ± 0.18
2,CCCCOc1ccc(C(=O)Nc2cc(-c3nc4ccccc4o3)ccc2OC)cc1,1.02 ± 0.098
3,CCOC(=O)c1c(N)sc(C(=O)N2CCCC(C(N)=O)C2)c1C (stereo not drawn),1.79 ± 0.39
4,Cn1nc(CNC(=O)c2cccc3ccccc23)cc1C1CC1,0.962 ± 0.15
5,CCOc1ccc(CN(CCc2ccc3c(c2)OCO3)Cc2cccc3ccccc23)cc1,1.04 ± 0.18
6,Cc1cnc(C(=O)O)c[n+]1[O-],0.926 ± 0.11
7,O=S(=O)(c1ccc(F)cc1)N1CCC(c2nc3ccccc3[nH]2)CC1,0.997 ± 0.15
8,O=C(Cn1cnc(-c2ccc(Cl)cc2)cc1=O)N1CCOCC1,1.09 ± 0.21
9,O=C(C=Cc1ccc(O)cc1)c1ccc(O)cc1O,0.81 ± 0.13
10,Cc1cc(OC2CCN(S(=O)(=O)CCc3ccccc3)C2)cc(=O)n1C (stereo not drawn),0.738 ± 0.29
11,CCCC(=O)Nc1ccc(N2CCCCC2)cc1,1.65 ± 0.17
12,CN(C)CCOC(c1ccc(Cl)cc1)c1ccccn1.O=C(O)/C=C\C(=O)O (stereo not drawn),1.15 ± 0.12
13,CS(=O)(=O)Nc1cccc(F)c1,1.07 ± 0.22
14,CCOc1ccc(N=Cc2c(Nc3ccc(OCC)cc3)nc3ccccn3c2=O)cc1,1.41 ± 0.23
15,Cc1cnc2c(c1SCC(=O)N1CCc3ccccc31)c(=O)n(C)c(=O)n2C,1.14 ± 0.25
16,CCOC(=O)c1ccc(N2C(=O)CC(N3CCN(c4ccc([N+](=O)[O-])cc4)CC3)C2=O)cc1 (stereo not drawn),1.47 ± 0.13
17,CS(=O)(=O)C1CC2CCC(C1)N2C(=O)c1cccc(Oc2ccc(F)cc2)c1 (stereo not drawn),1.33 ± 0.17
18,Cn1ccc(C(=O)Nc2nc(C(C)(C)C)cs2)n1,1.57 ± 0.44
19,NC(=S)c1cc2ccc(O)cc2oc1=O,1.05 ± 0.11

# Tested on: RAW-Dual (murine macrophage reporter line)
# Test: viability score (confluency relative to resting cells, overnight) (fraction); higher = more viable, active = viable (0.7 or more)
# Conditions: modulator concentration 10 µM
# Procedure, shortened: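 In 384-well plates, RAW-Dual macrophages received compound at a final 10 μM overnight. Two confluency masks were then made with IncuCyte software from IncuCyte images of all imaged wells. The viability score is defined as confluency relative to resting cells. Passing the cutoff required both masks to lie above 70% of resting cells.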
row,SMILES,viability score
1,CCc1c(C)nc(-n2nc(C)cc2NC(=O)CSCc2ccccc2)[nH]c1=O,1.02 (active)
2,COC(=O)Nc1nc2cc(S(=O)c3ccccc3)ccc2[nH]1 (stereo not drawn) [Prestw-1459],0.999 (active)
3,Cc1[nH]c2ccccc2c1CCNCc1ccc(/C=C/C(=O)NO)cc1,0.055 (inactive)
4,O=C(CSc1nc(-c2ccccc2)c(-c2ccccc2)[nH]1)N1CCOCC1,0.996 (active)
5,O=[N+]([O-])c1ccc2nc(S)sc2c1,0.992 (active)
6,Cc1n[nH]c(C)c1CCC(=O)NC1CCC(F)(F)CC1,1.02 (active)
7,O=C(Nc1nc2ccc(Cl)cc2s1)c1ccc(Br)s1,0.999 (active)
8,CC1(C)[C@H](C(=O)O)N2C(=O)C[C@H]2S1(=O)=O,0.994 (active)
9,NCC(=O)O,1 (active)
10,Br.C=CCn1c(=N)n(CC(=O)c2cccc([N+](=O)[O-])c2)c2ccccc21,1.01 (active)
11,Cc1cc(OC2CCN(C(=O)c3csc(C)n3)CC2)nc(C)n1,1.01 (active)
12,Ic1ccc(N=Cc2ccc(C=Nc3ccc(I)cc3)cc2)cc1,1.02 (active)
13,O=Cc1ccc(OC(=O)c2cccc(C(=O)Oc3ccc(C=O)cc3)c2)cc1,0.989 (active)
14,COc1ccc(-c2[nH]c(-c3ccccc3)nc2SCC(=O)NC2CCCC2)cc1,1 (active)
15,CCN(C=Nc1sc2c(c1C#N)CC(C)(C)NC2(C)C)CC,0.992 (active)
16,CCOC(=O)N1CCC(=C2c3ccc(Cl)cc3CCc3cccnc32)CC1,0.989 (active)
17,Cc1cc(OCC(=O)Nc2ccccc2-c2ccccc2)ccc1Br,0.997 (active)
18,NC(CO)(CO)CO.O=C(c1ccccc1)c1ccc2n1CCC2C(=O)O (stereo not drawn),1.01 (active)
19,O=C(Nc1cc(C(F)(F)F)cc(C(F)(F)F)c1)c1cc2ccccc2o1,1.01 (active)
20,CC(=O)Nc1ccc(S(=O)(=O)N2CCCc3ccccc32)cc1,0.984 (active)

row,SMILES,viability score
1,CN(C)CCCN1c2ccccc2CCc2ccc(Cl)cc21.Cl,0.239 (inactive)
2,CCCCOc1ccc(C(=O)Nc2cc(-c3nc4ccccc4o3)ccc2OC)cc1,1 (active)
3,CCOC(=O)c1c(N)sc(C(=O)N2CCCC(C(N)=O)C2)c1C (stereo not drawn),0.932 (active)
4,Cn1nc(CNC(=O)c2cccc3ccccc23)cc1C1CC1,0.817 (active)
5,CCOc1ccc(CN(CCc2ccc3c(c2)OCO3)Cc2cccc3ccccc23)cc1,0.998 (active)
6,Cc1cnc(C(=O)O)c[n+]1[O-],1 (active)
7,O=S(=O)(c1ccc(F)cc1)N1CCC(c2nc3ccccc3[nH]2)CC1,0.964 (active)
8,O=C(Cn1cnc(-c2ccc(Cl)cc2)cc1=O)N1CCOCC1,1 (active)
9,O=C(C=Cc1ccc(O)cc1)c1ccc(O)cc1O,0.979 (active)
10,Cc1cc(OC2CCN(S(=O)(=O)CCc3ccccc3)C2)cc(=O)n1C (stereo not drawn),0.975 (active)
11,CCCC(=O)Nc1ccc(N2CCCCC2)cc1,0.985 (active)
12,CN(C)CCOC(c1ccc(Cl)cc1)c1ccccn1.O=C(O)/C=C\C(=O)O (stereo not drawn),1 (active)
13,CS(=O)(=O)Nc1cccc(F)c1,1 (active)
14,CCOc1ccc(N=Cc2c(Nc3ccc(OCC)cc3)nc3ccccn3c2=O)cc1,1.04 (active)
15,Cc1cnc2c(c1SCC(=O)N1CCc3ccccc31)c(=O)n(C)c(=O)n2C,1.01 (active)
16,CCOC(=O)c1ccc(N2C(=O)CC(N3CCN(c4ccc([N+](=O)[O-])cc4)CC3)C2=O)cc1 (stereo not drawn),0.997 (active)
17,CS(=O)(=O)C1CC2CCC(C1)N2C(=O)c1cccc(Oc2ccc(F)cc2)c1 (stereo not drawn),0.99 (active)
18,Cn1ccc(C(=O)Nc2nc(C(C)(C)C)cs2)n1,0.675 (inactive)
19,NC(=S)c1cc2ccc(O)cc2oc1=O,1.01 (active)
